Hits are enriched below; roughly 8.3% of the tested compounds scored in any of these assays.
FBPA Giardia inh – inhibitors of Giardia lamblia fructose-1,6-bisphosphate aldolase; purified Giardia FBPA; Potency, µM (highest dose often 59.6 µM), inactives show at the top dose activity, negative = inhibition, most hits filed as inhibitors; A8B2U2; 290,000 tested, 0.71% active; note: potency is the fitted concentration of half-maximal effect; nearly all actives have a fitted effect of over 55% in size
Target sequence (A8B2U2 whole entry, looked up): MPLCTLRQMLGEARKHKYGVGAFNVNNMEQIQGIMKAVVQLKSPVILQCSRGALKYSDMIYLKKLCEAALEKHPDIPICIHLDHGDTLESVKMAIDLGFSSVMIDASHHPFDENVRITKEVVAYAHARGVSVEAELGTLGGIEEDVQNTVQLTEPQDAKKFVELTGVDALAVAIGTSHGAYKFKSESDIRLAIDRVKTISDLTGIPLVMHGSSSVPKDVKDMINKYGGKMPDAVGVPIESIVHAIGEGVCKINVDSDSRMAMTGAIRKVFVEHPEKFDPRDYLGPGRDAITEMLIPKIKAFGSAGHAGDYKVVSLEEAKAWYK
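40 nM FBPA preincubated 10 min at RT with compound (up to 57.5 uM final), then substrate plus GAPDH/TPI/NAD/arsenate coupling and diaphorase/resazurin added. Fluorescence read after 20 min at RT, 525/598 nm.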
HCV inh – inhibitors of hepatitis C virus infection; 340,000 tested, 3.4% active; AID 651820; Huh7.5.1 HCVcc-Cre infection, luciferase reporter, 44 h; Potency, µM (series often up to 41.8 µM), inactives show at the highest dose activity change, negative = inhibition, usual class: inhibitors; note: potency is the fitted concentration of half-maximal effect
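Infectious HCV cell culture screen: compound-treated cells (1,000/well, pre-plated 4 h) are infected with HCVcc-Cre at roughly 0.5 moi and grown 44 h. Infection is quantified by luciferase signal after 15 min substrate incubation at room temperature.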
LASV entry inh – blocks Lassa virus binding to or entry into cells; Lassa virus pseudotype entry inhibition, cell reporter; Potency, µM (top dose mostly 37.9 µM), inactives show top-dose activity change, negative = inhibition, actives largely listed as inhibitors; 300,000 tested, 1.2% active; calls by dose curve; tested in HEK293 cells; note: potency is the fitted concentration of half-maximal effect; nearly all actives have a fitted effect of over 50% in size
Marburg entry inh – blocks Marburg virus binding to or entry into cells; Marburg virus pseudotyped entry inhibition, cell reporter; Potency, µM (highest dose often 37.8 µM), for inactives: at the top dose activity change, negative = inhibition, most hits filed as inhibitors; 300,000 tested, 1.8% active; calls by dose curve; tested in HEK293 cells; note: potency is the fitted concentration of half-maximal effect
HCMV inh – human cytomegalovirus inhibition. activity change, negative = inhibition, % at 57.5 µM. HFF cells, HCMV-luciferase reporter, 72 h; active compounds read low. 410,000 tested, 4.5% active; in the data active = activity change below about -60%; inconclusive = no clear call, values can overlap the other calls; inactive = above about -39%
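HFF cells seeded 16 h at 37C, treated with compounds, infected with luciferase-reporter HCMV at MOI 1 PFU/cell; luciferase read at 72 h post infection, normalized to buffer-only and Salinomycin controls.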
FMDV inh – blocks foot and mouth disease virus | FMDV antiviral cell-based qHTS | Potency, µM (doses to about 57.9 µM), for inactives: at the top dose activity change, negative = inhibition, actives largely listed as inhibitors | 410,000 tested, 1.2% active | AID 1159524; calls by dose curve; tested in HEK293T cells; note: read-out not given here; potency is the fitted concentration of half-maximal effect; nearly all actives have a fitted effect of over 45% in size
Active calls of the source: *; ? = inconclusive; . = no result shown; [ ] = remark or other dose. Unless noted, calls come from the whole dose curve; as a rule, active = well fitted curve in the direction sought with a large enough effect; inconclusive = small, poorly fitted or top-dose-only effect, or another doubt; inactive = no such curve, though single readings can be large; an effect the other way counts as inactive or inconclusive. % is set by controls: 0 for no effect and ±100 for the full control effect.

SMILES	FBPA Giardia inh	HCV inh	LASV entry inh	Marburg entry inh	HCMV inh	FMDV inh
CCn1cc(C(=O)NCc2ccccc2)c(=O)c2cc(F)c(N3CCN(C(=O)c4ccco4)CC3)cc21	7%	11µM*	?	?	-82*	20µM*
CCOCCCn1c(C)nc2c(c1=O)c1nc3ccccc3nc1n2CCC1=CCCCC1	-5%	-2%	?	10µM*	?	?
CCOC(=O)C1(CCOc2ccccc2)CCN(Cc2cc(OC)c3c(c2)OCO3)CC1	-2%	11µM*	?	2.8µM*	?	?
C=CC[C@@H]1C=C[C@@H](Oc2ccc(OC)cc2)[C@@H](CO)O1	.	.	.	-15%[14.2 µM]	.	.
O=C(CCn1ccc2cc(S(=O)(=O)N3CCCC3)ccc21)NCc1cccc(Br)c1	.	.	?	.	-11	-1%
COc1ccccc1N(C)S(=O)(=O)c1ccc(C(=O)OCC(=O)NCCC2=CCCCC2)cc1	-3%	5%	-11%	?	-62*	-11%
CCc1ccc2nc(N(Cc3cccnc3)C(=O)c3cccs3)sc2c1	.	.	-3%[46.1 µM]	.	-61*	21%
CCOc1cc(CNC(=O)C2CCN(c3nc4ccccc4[nH]3)CC2)cc(OCC)c1OCC	.	.	25%[46.1 µM]	.	0	-4%
COc1ccc2ccccc2c1/C=N/NC(=O)c1ccccc1F	-23%	?	-3%	18%	7	-9%
CN(C(=O)CSc1ncnc2c(-c3cccs3)nsc12)C1CCCCC1	.	.	.	.	16	.
COc1ccc(C=C(C#N)c2ccc(OC)cc2)cc1	.	?	?	7.9µM*	-16	14%
COc1ccc(CNCc2ccco2)cc1OCc1ccccc1	?	8%	-8%	-28%	18	.
CCn1c2ccccc2c2cc(NC(=O)CSc3nnc(-c4ccccc4)o3)ccc21	0%	7.1µM*	?	-19%	-28	-19%
Cc1cc(C)cc(NS(=O)(=O)c2ccc(NC(=S)NC(=O)c3cccs3)cc2)c1	-1%	?	14µM*	12µM*	-34	0%
CC(C)(C)NC(=O)C[C@H]1C[C@H](C(=O)N2CCCCC2)[C@@]2(CCc3ccccc3)c3[nH]c4ccc(Cl)cc4c3CCN2C1=O	.	4%	.	.	-6	-14%
N#CCCn1cc(/C=N/NC(N)=S)c(-c2ccc(Br)cc2)n1	-4%	?	-2%[46.1 µM]	?	-70*	-14%
COc1ccccc1Nc1c2c(nc3ccc(NC(=O)c4cccc(OC)c4OC)cc13)CCCC2	.	.	7.9µM*	?	-98*	?
CCOc1ccc(CN2CCc3nc(N4CCN(c5ccccn5)CC4)ncc3C2)cc1OC	.	.	?	.	?	13µM*
CCC(=O)NCc1csc(-c2cccs2)n1	5%	15%	?	?	-70*	45%
CCN(CC)c1ccc(/C=N/NC(=O)c2cccc(S(=O)(=O)Nc3ccccc3OC)c2)cc1	-5%	11µM*	.	.	-16	-12%
Cc1ccccc1NC(=O)c1ccc(F)c(S(=O)(=O)N2CCN(c3ccccn3)CC2)c1	-1%	?	?	-6%	?	22µM*
Cc1ccc(C)c(NS(=O)(=O)c2cc(C(=O)NCc3ccncc3)ccc2C)c1	-1%	?	-6%	?	-69*	39%
C#CCOc1ccc(Br)cc1/C=N/O	-1%	?	-12%	?	-19	-9%
COc1ccc(CCNC(=O)CC(=O)N/N=C/c2ccc(C(=O)O)cc2)cc1OC	-5%	12%	-2%	-4%	-12	12%
COc1ccc(COC(=O)NN=C2C[C@@H](O)[C@@H](O)[C@@H]3[C@H]4C(=O)N([C@@H](C)c5ccccc5)C(=O)[C@@H]4CC[C@H]23)cc1	.	.	?	-1%[14.2 µM]	.	.
CCn1c(C)c(C)c2cc(C(=O)NCCN3CCCCCC3)ccc21	-10%	13µM*	.	.	-25	-21%
COCC(=O)N1CCc2nc(-c3ccccc3)c3c(c2C1)CO[C@@H](C)C3	3%[12.9 µM]	.	.	?	.	.
CN1CC(=O)Nc2cc(C(=O)O)ccc21	.	.	23%[46.1 µM]	.	?	-7%
COc1ccc(NC(=O)CSC2=Nc3ccccc3C3=NC(CCC(=O)NCc4cccs4)C(=O)N23)cc1 (centres undefined)	.	.	5%[46.1 µM]	.	-73*	-27%

Bioassay records as filed in PubChem BioAssay.
